Values without a mark were called inactive.
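Also: conidia screened in RPMI 1640 medium under 5% CO2, growth read by spectrophotometer, medium with 0.5% DMSO serving as the untreated reference.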

This test concerns Scedosporium aurantiacum CBS 136046. Briefly: growth inhibition relative to DMSO control (OD600); higher = more antifungal activity, active = 80 or more; extreme values may be limits of the assay. Particulars: 5 µM; 72 h; 37 °C.
As to `Oc1ccc(NCc2ccccc2OCc2ccccc2)cc1`, the growth inhibition was 10%.

As for `COc1cc2c(O)c3c(c(-c4ccc5c(c4)OCO5)c2cc1OC)C(=O)OC3`, the growth inhibition is 25%.

With `COc1ccc(COc2cc3oc(=O)c4cc(C(C)O)ccc4c3cc2OC)cc1` (stereo not drawn), the growth inhibition was 2.35%.

Consider `O=C(NC1CCCc2c1[nH]c1ccc(Cl)cc21)c1ccccn1` (stereo not drawn), for which the growth inhibition is 15.1%.

Regarding `CC(=O)O[C@H]1C[C@@]2(C)[C@@H](C[C@@H](O)[C@H]3[C@@]4(C)CC[C@@H](O)[C@@H](C)[C@@H]4CC[C@@]32C)/C1=C(\CCC=C(C)C)C(=O)O`, the growth inhibition is 19.6%.

As to `CC(C)c1ccc(COc2cccc(-c3cc([S+](C)[O-])c(C#N)c(=O)[nH]3)c2)cc1` (stereo not drawn), the growth inhibition was 0%.

For the molecule `CCOCc1nc2c(N)nc3ccccc3c2n1CC(C)(C)O`, the growth inhibition is 14.6%.

In the case of `COC(=O)Nc1nc2c(C)cccc2[nH]1`, the growth inhibition is 0%.

On to `O=C(O)/C=C/C=C/c1cccc(Oc2cc(Cl)cc(Cl)c2)c1`, for which the growth inhibition is 13.8%.

In the case of `CC(C)Nc1ncnc2c1cnn2-c1ccc(Cl)cc1`, the growth inhibition was 10.7%.

Regarding `Nc1ccc(-c2nc3cc(C(F)(F)F)ccc3n2C23CC4CC(CC(C4)C2)C3)cc1`, the growth inhibition is 27.1%.

For the molecule `O=C(/C(=C/c1ccc(Cl)cc1Cl)n1ccnc1)c1ccc(Cl)cc1`, the growth inhibition is 59.4%.

Take `C[C@H]1CC[C@@]2(O)C(C)(C)[C@@H]3CC[C@@]2(C)[C@H]1C3`: the growth inhibition is 12.7%.

For `O=c1ccc2ncc(=O)n3c2n1CC3CN1CCC(NCc2cc3c(cn2)OCCC3)CC1` (stereo not drawn), the growth inhibition was 0%.

For `O=C(NN1C(=O)[C@@H]2[C@@H]3C=C[C@@H]([C@H]4C[C@@H]34)[C@@H]2C1=O)c1ccc(C(F)(F)F)cc1`, the growth inhibition was 6.47%.

For the molecule `Cc1nc(N(C)C(=O)Cc2ccc(-c3ccccn3)cc2)sc1S(N)(=O)=O`, the growth inhibition is 4.79%.

Regarding `CC(N)C12CC3CC(CC(C3)C1)C2` (stereo not drawn), the growth inhibition was 10.8%.

With `Cc1cc(C2CCCCC2)n(O)c(=O)c1`, the growth inhibition is 18.5%.

Consider `COc1ccc(C2CNC(=O)C2)cc1OC1CCCC1` (stereo not drawn), for which the growth inhibition is 16.6%.

Turning to `COc1ccc2cc3[n+](cc2c1OCCN(CCn1cncn1)Cc1ccc(F)cc1F)CCc1cc2c(cc1-3)OCO2`, the growth inhibition is 2.66%.

As to `OCCCCn1cnc2c(O)nc(NCc3ccc(Cl)c(Cl)c3)nc21`, the growth inhibition was 5.51%.

Regarding `O=C(Nc1ccc(-c2ccccc2)cc1)C1=C(O)C(Cc2ccccc2)OC1=O` (stereo not drawn), the growth inhibition is 45.3%.

Consider `CCc1cc(O)c(Oc2cccnc2N)cc1F`, for which the growth inhibition was 12.4%.

Regarding `O=C(N[C@H](CCS)C(=O)N[C@H](Cc1ccccc1)C(=O)O)c1cc2ccccc2[nH]1`, the growth inhibition is 23.5%.

Take `Fc1ccc2c(/C=C/c3nnn[nH]3)c[nH]c2c1`: the growth inhibition is 4.45%.

As to `OB1OCc2cc(Cl)ccc21`, the growth inhibition is 6.18%.

Consider `N#CCN1C(=O)COc2cc(F)c(N3C(=O)c4ccccc4C3=O)cc21`, for which the growth inhibition is 0%.

As to `CN(C)c1[nH]c(=O)ncc1F`, the growth inhibition is 24.8%.

In the case of `Oc1cc(-c2cccc3ccccc23)[nH]n1`, the growth inhibition is 7.34%.

In the case of `NNC(=O)c1ccncc1`, the growth inhibition is 3.54%.

Regarding `O=C(NCc1ccc2c3c(cccc13)C(=O)N2)c1cccs1`, the growth inhibition was 17%.

Take `O=C(NNC(=S)Nc1ccc(Cl)cc1)c1ccncc1`: the growth inhibition was 10.8%.

Turning to `CC(=O)NC[C@H]1CN(c2ccc(N3CCSCC3)c(F)c2)C(=O)O1`, the growth inhibition was 29.2%.

For `CCCCC(CC)CNC(=N)NC(=N)NCCCCCCNC(=N)NC(=N)NCC(CC)CCCC` (stereo not drawn), the growth inhibition is 85% (active).

As for `O=C(Cn1cnc2ccccc2c1=O)Nc1ccccc1`, the growth inhibition is 1.51%.

For `O=c1cc(NCCCN[C@@H]2CCOc3c(Br)cc(Br)cc32)[nH]c2ccsc12`, the growth inhibition is 17.3%.

With `O=C(CC1Sc2ncnn2C1=O)Nc1ccc(Br)cc1` (stereo not drawn), the growth inhibition is 33.4%.

`Cc1c(OCC(F)(F)F)ccnc1C[S+]([O-])c1nc2ccccc2[nH]1` (stereo not drawn): the growth inhibition was 39.8%.

Source of the values: the supplement of paper PMC9897528.
